# Data published in PubChem BioAssay.
# Calls of active or inactive are those of the source.
# Experiments:
# [1] = A549 cell viability effects, profiling panel, calcein-AM fluorescence, 48 h, basal (AID 1162); conditions: higher = more signal
# [2] = adipocyte viability effects, profiling panel, cell-based, 3T3-L1 adipocytes, calcein-AM fluorescence, 48 h, basal (AID 1163); conditions: 3T3-L1 adipocytes viability, higher = more signal
# [3] = HepG2 cell viability effects, profiling panel, calcein-AM fluorescence, 48 h, basal (AID 1164); conditions: higher = more signal
# [4] = MM1S cell viability effects, profiling panel, calcein-AM fluorescence, 48 h, basal (AID 1165); conditions: higher = more signal;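 further: viability of MM1S multiple myeloma cells under basal unstimulated conditions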
# [5] = basal RPMI8226 viability, no added stimulus, profiling panel, cell-based, calcein-AM fluorescence, 48 h, PK04 Diversity Set (AID 1166); conditions: RPMI8226 myeloma viability, higher = more signal;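 further: cells grown under basal conditions without added stimulus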
# [6] = basal HepG2 mitochondrial membrane potential changes, profiling panel, cell-based, JC-1 fluorescence, 24 h, 100 nL compound (AID 1167); conditions: higher = more signal
# [7] = basal 3T3-L1 adipocyte mitochondrial potential changes, profiling panel, cell-based, JC-1 fluorescence, 3T3-L1 adipocytes, 24 h, 100 nL compound (AID 1168); conditions: JC-1 mitochondrial fluorescence, higher = more signal, called active from +8 up or from −8 down
# [8] = basal RPMI8226 mitochondrial membrane potential changes, profiling panel, cell-based, JC-1 fluorescence, 24 h, 100 nL compound (AID 1169); conditions: RPMI8226 myeloma, JC-1 mitochondrial potential fluorescence, higher = more signal
# [9] = basal MM1S mitochondrial membrane potential changes, profiling panel, cell-based, JC-1 fluorescence, 24 h, 100 nL compound (AID 1170); conditions: higher = more signal
# [10] = A549 lung cancer cell viability effects, profiling panel, resazurin fluorescence, 24 h, PK04 Diversity Set (AID 1171); conditions: higher = more signal, called active from +8 up or from −8 down
# Further: test concentration not given here.
Structure (SMILES),z-score [1],z-score [2],z-score [3],z-score [4],z-score [5],z-score [6],z-score [7],z-score [8],z-score [9],z-score [10]
O=C1O[C@H](c2ccccc2)[C@H](c2ccccc2)N2[C@H]1[C@@H](C(=O)N1CCN(c3ncccn3)CC1)[C@]1(C(=O)Nc3ccc(C#CC4(O)CCCCCC4)cc31)[C@H]2c1ccc(OCCO)cc1,0.282,1.11,0.473,-0.699,0.148,-1.73,-0.309 (inactive),-0.618,-0.87,0.746 (inactive)
COC(=O)[C@@]1(Cc2ccccc2)[C@@H]2C(=CC(=O)[C@H]2CC(=O)C(=O)N(C)C)CN1C(=O)c1ccccc1,0.349,0.108,0.11,-2.52,-1.81,2.58,-0.0995 (inactive),-0.791,-2.68,-1.11 (inactive)
COC1OC[C@]2(C)[C@H]3C4=C(CN2C(=O)OC(C)(C)C)[C@H](C)C(CO)C(CO)C4CC[C@@H]13 (stereo not given in full),0.657,0.281,1.3,0.728,-0.944,2.82,0.0682 (inactive),0.287,-1.08,-0.634 (inactive)
C=CCC(OC(C)=O)[C@@H]1[C@@H](N(Cc2ccc(-c3cccc(C(F)(F)F)c3)o2)C(=O)c2ccc(C)cc2)c2cc(OCCCO)ccc2N1C(=O)c1ccc2ccccc2c1 (stereo not given in full),-0.403,0.821,0.236,0.47,0.966,3.41,0.586 (inactive),0.102,-0.555,0.462 (inactive)
C=C(C(=O)CC[C@@H](OC(C)=O)c1ccc(CO)o1)C(C)C,-0.306,-0.317,-0.261,-1.39,-0.812,-1.5,0.241 (inactive),0.544,-0.591,0.246 (inactive)
COC(=O)c1c(CC[C@@H](CO)NC(=O)N2CCC[C@H]2Cn2cc(Cc3ccccc3)nn2)oc(C(C)=O)c1C(=O)OC,-0.105,-0.25,-0.904,0.823,-1.41,-0.123,-0.0157 (inactive),0.127,-0.236,0.435 (inactive)
CC1CC/C=C\[C@H]2OC34C=CCN(c5ccc(Cl)cc5)C(=O)[C@H]3N(CCCCCO)C(=O)[C@]4(C)C2C(=O)O1 (stereo not given in full),-0.0287,-0.607,0.843,0.743,-0.381,-0.197,-0.0396 (inactive),-0.909,1.27,-0.194 (inactive)
C[C@@H]1ON(c2ccc(C(=O)OC(C)(C)C)cc2)[C@H](c2ccc(O)cc2)[C@H]1C(=O)N1C(=O)OC[C@H]1Cc1ccccc1,-1.68,0.82,-4.85,-3.31,-4.04,-3.38,-0.493 (inactive),-0.877,-2.81,-1.31 (inactive)
C=CCOC(=O)[C@H]1[C@@H]2C(=O)O[C@@H](c3ccccc3)[C@@H](c3ccccc3)N2[C@@H](c2ccc(OCCOC(=O)[C@H]3C[C@H]4C(=O)N[C@@H](CC(C)C)C(=O)N4[C@H]3c3cccc(OCCO)c3)cc2)[C@]12C(=O)Nc1ccc(I)cc12,-0.681,0.329,0.281,-1.15,-0.0034,1.69,0.681 (inactive),-0.762,-0.7,-0.0975 (inactive)
CO[C@H]1O[C@H](CO)[C@@H](OC(=O)Nc2ccc3c(c2)OCO3)[C@H](OC(=O)c2cc3ccccc3[nH]2)[C@H]1OC(=O)c1cc2ccccc2[nH]1,0.603,0.477,0.463,-1.98,1.11,-2.54,1.27 (inactive),-0.31,-1.29,-3.63 (inactive)
COc1ccc([Si](C)(C)[C@@H]2[C@@H](CC(=O)N(CCO)Cc3ccccc3)O[C@]3(C(=O)N(c4ccccc4)c4ccccc43)[C@H]2C)cc1,-2.69,1.11,-4.56,-2.67,-4.36,-0.899,0.928 (inactive),-1.08,-2.3,-1.94 (inactive)
COCCOC(=O)N1C(=O)[C@@]2(c3cc(C#Cc4ccc(OC)cc4)ccc31)[C@H](C(=O)Nc1nc3ccccc3s1)[C@H]1C(=O)O[C@H](c3ccccc3)[C@H](c3ccccc3)N1[C@@H]2c1ccc(OCCO)cc1,-0.205,-0.106,-1.07,-1.59,-0.482,-3.17,2.92 (inactive),-0.604,-1.44,-0.0799 (inactive)
C=CCC(OC(C)=O)[C@@H]1[C@@H](N(Cc2ccc(-c3cccc(C(F)(F)F)c3)o2)C(=O)c2ccc(-c3ccccc3)cc2)c2cc(OCCCO)ccc2N1C(=O)c1ccc2ccccc2n1 (stereo not given in full),-0.157,0.585,-0.474,0.0887,0.458,2.07,-0.572 (inactive),0.378,-0.0621,0.264 (inactive)
C=C(/C(=C/C[C@H](OC(C)=O)c1ccccc1OCCO)c1cc(C(=O)OC)ccc1OC)C(C)C,-0.297,1.77,-0.644,-1.2,-1.75,1.14,1.16 (inactive),0.0903,1.08,0.0515 (inactive)
O=C1OCC=C[C@H]2OC34C=CCN(c5ccc(Cl)cc5)C(=O)[C@H]3N(CCO)C(=O)[C@@H]4[C@@H]12 (stereo not given in full),0.667,0.0916,0.781,0.0654,0.714,-0.365,-0.803 (inactive),0.0649,0.596,-0.27 (inactive)
[N-]=[N+]=Nc1ccccc1[C@@H]1OC(c2ccc(OCCCO)cc2)=N[C@]1(Cc1ccccc1)C(=O)NCC(O)CO (stereo not given in full),-0.828,0.509,-0.306,-1.94,-1.81,0.307,0.778 (inactive),-1.15,-0.318,-0.545 (inactive)

Structure (SMILES),z-score [1],z-score [2],z-score [3],z-score [4],z-score [5],z-score [6],z-score [7],z-score [8],z-score [9],z-score [10]
O=C1O[C@H](c2ccccc2)[C@H](c2ccccc2)N2[C@H]1[C@@H](C(=O)Nc1nc3ccccc3s1)[C@]1(C(=O)Nc3ccc(C#CC4(O)CCCCCC4)cc31)[C@H]2c1ccccc1OCCO,-0.744,0.248,-1.54,-3.44,-4.15,-2.82,2.18 (inactive),-0.951,-1.5,-2.21 (inactive)
CC(C)C[C@@H]1NC(=O)[C@@H]2C[C@H](C(=O)NCCCCN(C)C)[C@H](c3cccc(OCCO)c3)N2C1=O,0.355,0.507,-1.2,0.26,0.54,-0.627,0.454 (inactive),-0.601,-0.443,0.389 (inactive)
CC(C)(C)OC(=O)CC[C@@]1(C(=O)NCc2ccccc2)N=C(c2ccc(OCCCO)cc2)O[C@@H]1c1ccccc1N=[N+]=[N-],-0.365,1.55,-0.258,-1.68,-1.41,0.515,1.35 (inactive),-1.01,0.24,-0.682 (inactive)
CN1C(=O)C2C=CC(C(O)c3ccccn3)N(N(c3ccccc3)c3ccccc3)C2C1=O (stereo not given),-0.711,-1.63,-0.108,0.0262,-0.771,-1.53,-0.695 (inactive),0.305,-0.468,-0.859 (inactive)
CCCC[C@@H]1C[C@H]1[C@@H](NC(=O)c1cccs1)c1ccc(C(F)(F)F)cc1,-1.36,-0.249,-0.655,-0.771,-1.47,-1.04,-1.23 (inactive),0.404,-0.917,0.724 (inactive)
N#Cc1ccc(C(O)C2C=CC3C(=O)N(c4ccccc4)C(=O)C3N2Nc2ccccc2)cc1 (stereo not given),-0.26,0.744,-0.638,0.41,-0.153,-0.651,0.693 (inactive),0.173,-0.482,-1 (inactive)
CO[C@]12C=C(Br)[C@@H](C[C@@H]1c1cccc(C)c1)[C@@]1(CO1)C2=O,-0.406,0.287,-0.932,-2.16,-0.643,-1.11,-0.295 (inactive),-0.107,-0.693,0.862 (inactive)
NC(N)=NCCCn1cc(CNC(=O)[C@@H](N)Cc2ccccc2)nn1,-0.531,-0.637,-0.948,-0.0334,-1.23,-0.868,-0.283 (inactive),0.714,0.225,-0.414 (inactive)
C[C@@H]1NC(=O)[C@@]23C(=O)N[C@@H](Cc4ccccc4)C2[C@H](C)[C@@]2(C)O[C@H]2C3/C=C/C/C=C\CNC(=O)[C@@H]2CCCN2C1=O (stereo not given in full),-0.143,0.389,-0.0552,0.37,-0.0448,-0.175,1.19 (inactive),0.632,-0.0219,0.247 (inactive)
CCOC(=O)C[C@H]1[C@H](OC(=O)c2ccccc2-c2ccccc2)[C@@H](NC(=O)C2CCCCC2)c2cc(OCCCO)ccc2N1C(=O)Cc1ccc(OC)cc1,0.544,0.744,0.43,-0.524,-0.593,0.908,-0.388 (inactive),-0.285,-0.663,0.361 (inactive)
C=C(COC)C(=O)CC[C@@H](OC(=O)c1cccnc1)c1ccc(OCCO)cc1,-0.1,-0.486,-0.419,-2.55,-1.29,-1.89,0.42 (inactive),0.829,-0.374,-0.284 (inactive)
CCCNC(=O)[C@@H]1c2ccccc2C(=O)N(C(C)C)[C@H]1c1ccc(CO)cc1,0.678,0.306,0.997,0.92,-0.34,1.81,1.82 (inactive),-0.119,-0.695,0.136 (inactive)
C=C[C@@H](OC)[C@H](OC(=O)Nc1ccc(SC)cc1)c1ccc(O)c(F)c1,-0.247,-0.19,-0.419,-1.4,-0.515,-2.52,1.47 (inactive),-0.362,-0.317,-0.637 (inactive)
C=C(C)C1CCC(C(O)C2C=CC3C(=O)N(C)C(=O)C3N2N2CCCCC2)CC1 (stereo not given),-1.25,-1.16,-0.774,-0.683,-0.665,-1.38,-1.53 (inactive),0.887,-0.31,0.262 (inactive)
CCOC(=O)C1=CC[C@@H](c2ccc(OCc3ccccc3)c(OC)c2)N(S(=O)(=O)c2ccc(C)cc2)[C@H]1c1ccc(SC)cc1,-0.568,0.211,0.355,-0.821,-0.906,1.37,-1.14 (inactive),0.419,-0.598,1.33 (inactive)
